Results from PubChem BioAssay (Tox21).
Inconclusive results are not listed. Active and inactive are the calls of the source. Calls follow the shape of the dose curve; as a rule, active = well fitted curve in the direction sought with a large enough effect in the repeat runs; inconclusive = weak or mixed curves; inactive = no such curve, though single readings can be large; an effect the other way counts as inactive or inconclusive.

Tests used:
[1] = qHTS RealTime-Glo MT Cell Viability Assay in HepG2 cells - 40 hour (AID 1224870); also: nearly all actives have a fitted effect of over 50% in size; also: potency is read from the fitted curve at half-maximal effect
Outline: (§1)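 HepG2 cells mixed with RealTime-Glo MT reagents (NanoLuc plus cell-permeant prosubstrate) were seeded at 600 cells/well, incubated 5 h at 37 C/5% CO2, then pinned with compounds in DMSO; nonlytic luminescence tracked viability during 40 h treatment.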

[2] = A CellTox Green Cytotoxicity Assay to monitor cytotoxicity in HEK293 cells - 40 hour (AID 1224871); also: nearly all actives have a fitted effect of over 45% in size; also: potency is read from the fitted curve at half-maximal effect
Outline: (§2)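 HEK293 cells, 600/well, were preincubated 5 hours and then exposed to compounds at 37 C for up to 40 hours. A cell-impermeant cyanine dye staining dead-cell DNA was read by fluorescence at 0, 8, 16, 24, 32 and 40 h time points.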

[3] = qHTS RealTime-Glo MT Cell Viability Assay in HEK293 cells - 16 hour (AID 1224872); also: nearly all actives have a fitted effect of over 50% in size; also: potency is read from the fitted curve at half-maximal effect
Outline: (§3)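 Tox21 10K qHTS, HEK293, 600 cells/well, RealTime-Glo reagent co-dispensed with cells; 5 h preincubation, compound by pintool, 37 C, luminescence at 0–40 h.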

[4] = qHTS RealTime-Glo MT Cell Viability Assay in HepG2 cells - 8 hour (AID 1224873); also: nearly all actives have a fitted effect of over 55% in size; also: potency is read from the fitted curve at half-maximal effect
Outline: as §1

[5] = qHTS RealTime-Glo MT Cell Viability Assay in HEK293 cells - 40 hour (AID 1224874); conditions: RealTime-Glo luminescence; max response: stronger effect = lower value; also: nearly all actives have a fitted effect of over 50% in size; also: potency is read from the fitted curve at half-maximal effect
Outline: (§4)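 600 cells/well were plated with the nonlytic NanoLuc/prosubstrate reagent, pre-incubated 5 h, then given 23 nL of compound in DMSO. Incubation at 37 C for 40 h, with luminescence from viable-cell-reduced substrate read repeatedly from 0 h.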

[6] = A CellTox Green Cytotoxicity Assay to monitor cytotoxicity in HEK293 cells - 24 hour (AID 1224875); also: nearly all actives have a fitted effect of over 45% in size; also: potency is read from the fitted curve at half-maximal effect
Outline: as §2

[7] = qHTS RealTime-Glo MT Cell Viability Assay in HepG2 cells - 32 hour (AID 1224877); also: nearly all actives have a fitted effect of over 55% in size
Outline: (§5)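 Cells + NanoLuc/prosubstrate dispensed (600 cells/well) → 5 h at 37 C/5% CO2 → compounds in DMSO transferred → 40 h incubation at 37 C, luminescence read at 0, 8, 16, 24, 32, 40 h.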

[8] = A CellTox Green Cytotoxicity Assay to monitor cytotoxicity in HepG2 cells - 24 hour (AID 1224878); also: nearly all actives have a fitted effect of over 45% in size
Outline: (§6)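 HepG2 cells, 600/well, preincubated 5 h with CellTox Green dye, then exposed to Tox21 compounds in DMSO at 37 C for up to 40 h. Dead-cell DNA fluorescence read at the indicated time point.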

[9] = A CellTox Green Cytotoxicity Assay to monitor cytotoxicity in HepG2 cells - 40 hour (AID 1224879); also: nearly all actives have a fitted effect of over 40% in size; also: potency is read from the fitted curve at half-maximal effect
Outline: as §6

[10] = qHTS RealTime-Glo MT Cell Viability Assay in HEK293 cells - 0 hour (AID 1224880); also: top concentration of the series differs between compounds; nearly all actives have a fitted effect of over 45% in size
Outline: as §4

[11] = A CellTox Green Cytotoxicity Assay to monitor cytotoxicity in HEK293 cells - 32 hour (AID 1224881); also: nearly all actives have a fitted effect of over 40% in size; also: potency is read from the fitted curve at half-maximal effect
Outline: as §2

[12] = A CellTox Green Cytotoxicity Assay to monitor cytotoxicity in HepG2 cells - 0 hour (AID 1224882); also: nearly all actives have a fitted effect of over 35% in size
Outline: as §6

[13] = A CellTox Green Cytotoxicity Assay to monitor cytotoxicity in HEK293 cells - 8 hour (AID 1224884); also: nearly all actives have a fitted effect of over 35% in size
Outline: as §2

[14] = qHTS RealTime-Glo MT Cell Viability Assay in HEK293 cells - 24 hour (AID 1224886); also: nearly all actives have a fitted effect of over 50% in size; also: potency is read from the fitted curve at half-maximal effect
Outline: as §3

[15] = qHTS RealTime-Glo MT Cell Viability Assay in HEK293 cells - 8 hour (AID 1224887); also: nearly all actives have a fitted effect of over 50% in size; also: potency is read from the fitted curve at half-maximal effect
Outline: as §4

[16] = A CellTox Green Cytotoxicity Assay to monitor cytotoxicity in HEK293 cells - 16 hour (AID 1224888); also: nearly all actives have a fitted effect of over 35% in size
Outline: as §2

[17] = qHTS RealTime-Glo MT Cell Viability Assay in HepG2 cells - 0 hour (AID 1224889); also: nearly all actives have a fitted effect of over 50% in size
Outline: as §5

[18] = A CellTox Green Cytotoxicity Assay to monitor cytotoxicity in HepG2 cells - 16 hour (AID 1224876); also: nearly all actives have a fitted effect of over 45% in size
Outline: as §6

[19] = qHTS RealTime-Glo MT Cell Viability Assay in HepG2 cells - 16 hour (AID 1224885); also: nearly all actives have a fitted effect of over 50% in size; also: potency is read from the fitted curve at half-maximal effect
Outline: as §5

[20] = A CellTox Green Cytotoxicity Assay to monitor cytotoxicity in HepG2 cells - 32 hour (AID 1224883); also: nearly all actives have a fitted effect of over 50% in size; also: potency is read from the fitted curve at half-maximal effect
Outline: as §6
% is scaled to controls: 0 for no effect and ±100 for the full control effect.

COc1ccc(C(=O)NCc2ccc(OCCN(C)C)cc2)cc1OC
inactive: Potency [1] | Potency [2] | Potency [3] | Potency [4] | max response [5] 2.93% | Potency [6] | Potency [7] | Potency [8] | Potency [9] | Potency [10] | Potency [11] | Potency [12] | Potency [13] | Potency [14] | Potency [15] | Potency [16] | Potency [17]

CCN(Cc1cccc(S(=O)(=O)O)c1)c1ccc(C(=C2C=CC(=[N+](CC)Cc3cccc(S(=O)(=O)O)c3)C=C2)c2ccc(O)cc2S(=O)(=O)[O-])cc1
inactive: Potency [1] | Potency [2] | Potency [3] | Potency [4] | max response [5] 8.88% | Potency [18] | Potency [7] | Potency [8] | Potency [9] | Potency [10] | Potency [11] | Potency [12] | Potency [13] | Potency [19] | Potency [14] | Potency [15] | Potency [16] | Potency [17]

CCOC(=O)N1CCC(Nc2ccc(Cl)cc2N)CC1
inactive: Potency [1] | Potency [2] | Potency [3] | Potency [4] | max response [5] -19% | Potency [18] | Potency [7] | Potency [8] | Potency [9] | Potency [10] | Potency [11] | Potency [12] | Potency [20] | Potency [13] | Potency [19] | Potency [15] | Potency [16] | Potency [17]

O=CNNC=O
inactive: Potency [1] | Potency [2] | Potency [3] | Potency [4] | max response [5] 10.2% | Potency [18] | Potency [7] | Potency [8] | Potency [9] | Potency [10] | Potency [11] | Potency [12] | Potency [20] | Potency [13] | Potency [14] | Potency [15] | Potency [16] | Potency [17]

CCC(CO)(CO)CO
inactive: Potency [1] | Potency [2] | Potency [3] | Potency [4] | max response [5] 5.95% | Potency [6] | Potency [7] | Potency [8] | Potency [9] | Potency [10] | Potency [11] | Potency [12] | Potency [13] | Potency [19] | Potency [14] | Potency [16] | Potency [17]

O=C1[C@@H]2[C@H]3CC[C@H](C3)[C@@H]2C(=O)N1CCCCN1CCN(c2ncccn2)CC1
inactive: Potency [1] | Potency [2] | Potency [3] | Potency [4] | max response [5] -0.051% | Potency [6] | Potency [10] | Potency [11] | Potency [12] | Potency [13] | Potency [19] | Potency [14] | Potency [16] | Potency [17]

CN1C(CSCC(F)(F)F)Nc2cc(Cl)c(S(N)(=O)=O)cc2S1(=O)=O (centres undefined)
inactive: Potency [1] | Potency [2] | Potency [4] | Potency [18] | Potency [7] | Potency [9] | Potency [10] | Potency [11] | Potency [12] | Potency [19] | Potency [16] | Potency [17]
active: Potency [3] 19 µM | Potency [5] 21.3 µM | Potency [14] 16.9 µM | Potency [15] 19 µM

CSCC[C@H](NC(=O)[C@H](Cc1c[nH]c2ccccc12)NC(=O)CCNC(=O)OC(C)(C)C)C(=O)N[C@@H](CC(=O)O)C(=O)N[C@@H](Cc1ccccc1)C(N)=O
inactive: Potency [1] | Potency [2] | Potency [3] | Potency [4] | max response [5] 3.31% | Potency [18] | Potency [7] | Potency [8] | Potency [9] | Potency [10] | Potency [11] | Potency [12] | Potency [20] | Potency [14] | Potency [15] | Potency [16] | Potency [17]

CCCCCCCCCCCC(=O)OCC(O)CO (centres undefined)
inactive: Potency [1] | Potency [2] | Potency [3] | Potency [4] | max response [5] 6.6% | Potency [6] | Potency [7] | Potency [8] | Potency [9] | Potency [10] | Potency [11] | Potency [12] | Potency [13] | Potency [19] | Potency [14] | Potency [15] | Potency [16] | Potency [17]

CCC(C)(C)C(=O)O
inactive: Potency [1] | Potency [2] | Potency [3] | Potency [4] | max response [5] -0.784% | Potency [6] | Potency [7] | Potency [8] | Potency [9] | Potency [10] | Potency [11] | Potency [12] | Potency [20] | Potency [19] | Potency [14] | Potency [15] | Potency [16] | Potency [17]

CNc1c2c(nn1C)CCCC2
inactive: Potency [1] | Potency [2] | Potency [3] | Potency [4] | max response [5] -3.57% | Potency [6] | Potency [7] | Potency [8] | Potency [9] | Potency [10] | Potency [11] | Potency [12] | Potency [20] | Potency [13] | Potency [19] | Potency [14] | Potency [15] | Potency [16] | Potency [17]

CCC(CO)(CO)[N+](=O)[O-]
inactive: Potency [1] | Potency [2] | Potency [3] | Potency [4] | max response [5] 1.66% | Potency [6] | Potency [10] | Potency [11] | Potency [12] | Potency [13] | Potency [19] | Potency [14] | Potency [15] | Potency [16] | Potency [17]

O=[N+]([O-])C1(Br)COCOC1
active: Potency [1] 49 µM | Potency [2] 49 µM | Potency [3] 38.9 µM | Potency [4] 54.9 µM | Potency [5] 34.7 µM | Potency [6] 54.9 µM | Potency [9] 43.6 µM | Potency [11] 54.9 µM | Potency [20] 49 µM | Potency [19] 49 µM | Potency [14] 38.9 µM | Potency [15] 49 µM
inactive: Potency [10] | Potency [12] | Potency [17]

CC(C)(C)NCC(O)COc1cccc2c1C[C@H](O)[C@H](O)C2 (some centres undefined)
inactive: Potency [1] | Potency [2] | Potency [3] | Potency [4] | max response [5] 4.53% | Potency [18] | Potency [7] | Potency [8] | Potency [9] | Potency [10] | Potency [11] | Potency [12] | Potency [20] | Potency [13] | Potency [19] | Potency [14] | Potency [15] | Potency [16] | Potency [17]
